This is a sample that favours compounds with a hit; in the whole collection about 5.9% have one here.
GALK inhibitor = blocks human galactokinase activity | Purified GALK, Kinase-Glo residual ATP luminescence | Potency, µM (top dose mostly 57.5 µM), most hits filed as inhibitors | AID 1868 | 0.007% of 270,000 active | P51570
Target sequence (P51570 whole entry, looked up): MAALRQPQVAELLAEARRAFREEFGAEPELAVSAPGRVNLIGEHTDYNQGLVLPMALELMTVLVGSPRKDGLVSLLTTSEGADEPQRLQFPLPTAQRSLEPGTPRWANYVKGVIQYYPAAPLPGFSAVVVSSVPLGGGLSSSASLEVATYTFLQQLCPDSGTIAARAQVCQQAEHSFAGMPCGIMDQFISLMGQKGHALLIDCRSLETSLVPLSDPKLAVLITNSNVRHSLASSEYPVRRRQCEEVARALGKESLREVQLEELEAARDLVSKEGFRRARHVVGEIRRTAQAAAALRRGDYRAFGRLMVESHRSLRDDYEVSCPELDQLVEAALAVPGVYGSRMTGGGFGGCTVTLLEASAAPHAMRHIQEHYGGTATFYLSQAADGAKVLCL
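5 nM enzyme, 35 uM ATP, 100 uM galactose, 20 mM HEPES pH8.0, 5 mM MgCl2; 1 h RT; residual ATP by Kinase-Glo Plus luminescence, qHTS format.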
Gal4-VP16 FLuc = inhibits Gal4-VP16 luciferase reporter, ROR gamma counter-screen | AID 2546 | 3.5% of 310,000 active | Potency, µM (highest dose often 53.6 µM), most hits filed as inhibitors | Drosophila S2 Gal4-VP16 UAS-luciferase, luminescence, 20 h;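 note: Gal4-VP16 expression switched on by copper sulfate through the metallothionein promoter; nearly all actives have a fitted effect of over 50% in size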
rTrxR1 inhibitor = inhibitors of rat thioredoxin reductase 1. AID 588453. Potency, µM (highest dose often 114 µM), most hits filed as inhibitors. recombinant rTrxR1, NADPH fluorescence consumption, selenite substrate. O89049. 1% of 390,000 active; note: nearly all actives have a fitted effect of over 65% in size
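Rat TrxR1 (90 nM in the dispensed reagent) was pre-reduced with 400 uM NADPH for 5 min at room temperature, then incubated with compound for 15 min. After 400 uM selenite was added, NADPH fluorescence (Ex 340/Em 450 nm) was followed for 8 min.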
Coupling enz = inhibits coupling enzyme system, counter-screen for aldolase hits; coupling enzyme system counterscreen, AmpLite Red fluorescence; activity change, negative = inhibition, % at 58.2 µM, hits read low; 0.67% of 290,000 active; AID 2472; in the data active = activity change below about -30%
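Counterscreen of the coupled detection system alone, without aldolase: glyceraldehyde-3-phosphate coupling enzymes plus AmpLite Red readout. Compounds at 57.5 uM final, 10 min RT preincubation, 20 min RT reaction, fluorescence 525/598 nm.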
TrxR1 substrate = substrates of rat thioredoxin reductase 1 | purified TrxR1 substrate turnover, NADPH consumption readout | Potency, µM (series often up to 114 µM) | 0.01% of 390,000 active | AID 588456; note: nearly all actives have a fitted effect of over 50% in size
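Rat TrxR1, dispensed at 90 nM, was prereduced with 400 uM NADPH (final) for 5 min at ~22 deg C, then incubated with compound 15 min before 400 uM selenite. A first-read NADPH fluorescence drop versus no-compound background flagged substrates.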
RORg inh = ROR gamma (mouse) transcription inhibition; Potency, µM (top dose mostly 53.6 µM), hits mostly inhibitors; 5.4% of 310,000 active; Drosophila S2 Gal4-RORgamma UAS-luciferase reporter, 20 h; AID 2551; P51450; note: nearly all actives have a fitted effect of over 60% in size
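Drosophila Schneider cells stably carrying a metallothionein-driven Gal4 DBD–ROR gamma fusion and a UAS-Photinus luciferase reporter were exposed to compound for 1 hr, then induced with copper sulfate (700 uM final) for 20 hr at ambient temperature before luminescence reading.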
Hits are given with their value; - = inactive; ? = inconclusive; . = no result shown; [ ] = remark or other dose. Unless noted, calls come from the whole dose curve; as a rule, active = well fitted curve in the direction sought with a large enough effect; inconclusive = small, poorly fitted or top-dose-only effect, or another doubt; inactive = no such curve, though single readings can be large; an effect the other way counts as inactive or inconclusive.

SMILES	GALK inhibitor	Gal4-VP16 FLuc	rTrxR1 inhibitor	Coupling enz	TrxR1 substrate	RORg inh
CCc1ccccc1NC(=S)N1N=CCC1c1ccccc1 (stereo not drawn)	-	7.94µM	-	-	-	3.16µM
S=C1NCCc2ccccc2C1c1ccccc1Cl (stereo not drawn)	-	3.5µM	-	-	-[0.457 µM]	7.9µM
O=C(Nc1ccc(NC(=O)C2CCCCC2)cn1)c1ccco1	-	8.9µM	-	-	-	?
CC(C)(C)OC(=O)NCCc1nnc(S(=O)(=O)Cc2ccc(Cl)cc2Cl)o1	-	7.1µM	0.4µM	-	-	?
Cc1ccc(-n2c(SCC(=O)NCC3CCCO3)nnc2-c2ccoc2C)cc1 (stereo not drawn)	-	-	-	-	-	-
CNC(=S)NNC(=O)c1ccc(C(C)(C)C)cc1	-	?	-	-	-	2.2µM
CN(C)C(=O)/N=N/C(=O)N(C)C	.	.	-	.	-	.
Cc1ccccc1C(=O)Nc1ccc(C(=O)N/N=C/c2ccccn2)cc1	-	-	-	-	-	-
Cc1ccc(NC(=S)NCc2ccc3c(c2)OCO3)cc1	-	16µM	-	-	-	13µM
COc1cccc(/C=C/c2ccc3ccccc3[n+]2C)c1OC	.	.	-	.	-	.
O=C(Cc1ccccc1)NCc1ccncc1	-	?	-	-	-	6.3µM
COc1ccc(/C=C/C(=O)c2ccc(C)c([N+](=O)[O-])c2)cc1O	-	16µM	-	-	-	-
Cc1ccc(/C=C2\CC(C)CC3=C2NC(=S)NC3c2ccc(C)cc2)cc1 (stereo not drawn)	-	?	-	-	-[0.0914 µM]	3.2µM
COc1ccc(C2CC(=O)Nc3c2c(C)nn3-c2nncc(-c3ccccc3)n2)c(OC)c1OC (stereo not drawn)	.	.	-	.	-	.
Cc1c(C(=O)N/N=C/c2ccccc2)[nH]c2ccc(Cl)cc12	-	?	-	-	-	18µM
CCOC(=O)c1[nH]c2ccc(Cl)cc2c1NC(=O)/C=C/c1ccc2c(c1)OCO2	-	4.47µM	-	-	-	?
CCC1(CC)Cc2ccccc2C2=C(C(=O)N3CCCCC3)C(=O)C(=O)N21	-	-	-	-34.4	-	-
CC1=NN(C(=O)c2ccccc2F)C(O)(c2ccc(Cl)cc2)C1 (stereo not drawn)	-	6.3µM	-	-	-	5.6µM
CC(C)(C)OC(=O)NC(CCNC=C1C(=O)OC(C)(C)OC1=O)C(=O)O (stereo not drawn)	-	.	-	-	-	-[0.365 µM]
CC(=O)c1ccc(N2CCN(C(=S)Nc3ccc(Oc4ccccc4)cc3)CC2)cc1	-	4.5µM	-	-	-	3.2µM
CCCCCC(=O)NNC1=NCC(Cc2ccccc2)S1 (stereo not drawn)	-	?	-	-	-	1.4µM
Cc1ccc(NC(=S)N2CC(C)OC(C)C2)cc1C (stereo not drawn)	-	?	-	.	-	15.8µM
Cc1nc2ccc(Cc3ccc4nc(C)[nH]c4c3)cc2[nH]1	-	-	-	-	-	-
Brc1csc(/C=N/Nc2nc3ccccc3s2)c1	-	1.26µM	-	-	-	0.562µM
CCOC(=O)c1c(COc2ccccc2)oc2ccc(O)cc12	-	-	-	-	-	-
SMILES	GALK inhibitor	Gal4-VP16 FLuc	rTrxR1 inhibitor	Coupling enz	TrxR1 substrate	RORg inh
CCOc1cc(/C=N/NC(=O)c2ccccn2)ccc1OC(=O)c1ccc(F)cc1	-	?	-	.	-	18µM
COc1ccc2cc(C(c3nnnn3C3CCCC3)N3CCc4ccccc4C3)c(=O)[nH]c2c1 (stereo not drawn)	-	-	-	-33	-	-
CC(OC(=O)CCCSc1nc2ccccc2s1)C(=O)NC(N)=O (stereo not drawn)	-	4µM	-	-	-	4.5µM
O=C(COC(=O)c1cc(=O)c2ccccc2o1)NC1CCCCC1	-	-	-[11.4 µM]	-	-[11.4 µM]	-
Cc1ccc(NC(=O)CSc2n[nH]c(-c3ccccn3)n2)cc1	-	5.6µM	-	-	-	4.5µM
Cc1cccc(C)c1-n1c(C)cc(/C=N/NC(=O)c2ccncc2)c1C	-	2.2µM	-	-	-	1.3µM
COc1ccc(C(=O)Nc2nc3c(s2)CCCC3)cc1Cl	.	.	-	.	-	.
Cc1ccc(C)c(N=Nc2nc3ccccc3n2C)c1	-	8.91µM	-	-	-	3.16µM
O=C(Nc1ccc(-c2ccc(N3CCCCC3)nn2)cc1)c1ccco1	.	.	?	.	-	.
CCc1ccccc1NC(=S)N1CCCCCC1	-	?	-	.	-	14.1µM
Cc1nc(C(C)(C)O)n(-c2ccccc2)n1	-	-	-	-	-	-
C=CCN1CCN(C(c2ccc(Cl)cc2)c2nnnn2CCc2ccc(OC)c(OC)c2)CC1 (stereo not drawn)	-	-	-	-	-	?
COc1cccc(/C=N/NC(=O)c2ccc(OCc3cccc(Br)c3)cc2)c1	-	-	-	-	-	14µM
COc1ccc(C(=O)Nc2cc(C)nn2-c2nc3ccccc3[nH]2)c(OC)c1	-	4µM	-	-	-	2.2µM
NS(=O)(=O)c1ccc(CCn2c(=S)[nH]c3ccc(F)cc3c2=O)cc1	-	-	-	-	-	?
CC(C)(C)OC(=O)[C@H](CCCCN)NC(=O)c1[nH]cnc1C(=O)N[C@@H](Cc1ccccc1)C(=O)OCc1ccccc1	.	.	-	.	-	.
Cc1nc(NCCc2ccc(S(N)(=O)=O)cc2)c2c(C)c(C)sc2n1	-	10µM	-	-	-	10µM
O=C(Cn1sc2ccccc2c1=O)NC12CC3CC(CC(C3)C1)C2	-	0.501µM	-	-	-	3.55µM
Cc1cc2cc(CNC(=S)NC3CCCCC3)ccc2[nH]1	-	?	-	-	-	14µM
O=C(N/N=C/c1ccc(OC(=O)c2ccc([N+](=O)[O-])cc2)cc1)c1cccnc1	-	-	-	-	-	-
O=C(/C=C/c1ccccc1O)c1ccco1	-	11µM	-	-	-	7.9µM
Cc1ccccc1NC(=S)NCCc1ccccc1	-	-	-	-	-	-
O=C1/C(=C/c2cccc(F)c2)CSc2sccc21	-	-	-	-	-	-
O=[N+]([O-])c1ccc(-c2ccc(/C=N/Nc3nc(NCc4ccccc4)nc(N4CCOCC4)n3)o2)cc1	-	?	-	-	-	12.6µM
O=C(/C=C/c1cccs1)NC(=S)Nc1ccccc1	-	8.9µM	-	-	-	3.2µM
SMILES	GALK inhibitor	Gal4-VP16 FLuc	rTrxR1 inhibitor	Coupling enz	TrxR1 substrate	RORg inh
C/C(=N/NC(=O)CNC(=O)c1ccccc1)c1ccc(C)cc1	-	-	-	-	-	-
CCCCn1c(O)c(N=Nc2ccccn2)c2ccccc21	-	?	-	-	-	10µM
O=C(Nc1nnc(-c2ccncc2)o1)c1cccc(N2C(=O)CCC2=O)c1	-	-	-	-	-	-
COc1cccc2c(=O)cc(C)n(CC(=O)Nc3ccc(C)c(C)c3)c12	-	?	-	-	-	-
NC(=S)NC1CC2CC1C1C=CCC21 (stereo not drawn)	-	-	-	-	-	28µM
Cc1cccc(OCc2n[nH]c(=S)n2-c2ccccc2)c1	-	?	-	-	-	2.2µM
CC1(C)CC(=O)C(C(C2=C(O)CC(C)(C)CC2=O)c2ccc([N+](=O)[O-])cc2)C(=O)C1 (stereo not drawn)	-	-	?	-	-	-

Screening data (PubChem BioAssay)
